This is part of a sample that, as a whole, favours compounds with a hit. Of some 83,000 tested, about 20% had one in any assay.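 Interpretation: 100, growth as untreated; towards 0, rising growth inhibition; 0, no net growth; 0 to -100, cell death. Compounds scoring below 10 were considered active.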 Values without a mark were called inactive. The source made the active and inactive calls.
Columns and labels:
Assay in all cases: NCI-60 one-dose screen, 48 h (100 = growth as untreated, 0 = no growth, -100 = all killed)
DU-145 prostate = settings: 10 µM unless noted
K-562 leukemia = settings: 10 µM unless noted
MALME-3M melanoma = settings: 10 µM unless noted
MDA-MB-231 breast = settings: 10 µM unless noted
SF-268 CNS = settings: 10 µM unless noted
SF-295 CNS = settings: 10 µM unless noted
SF-539 CNS = settings: 10 µM unless noted
UACC-257 melanoma = settings: 10 µM unless noted
M14 melanoma = settings: 10 µM unless noted
HCT-15 colon = settings: 10 µM unless noted
HT29 colon = settings: 10 µM unless noted
SNB-75 CNS = settings: 10 µM unless noted
SNB-19 CNS = settings: 10 µM unless noted
U251 CNS = settings: 10 µM unless noted
PC-3 prostate = settings: 10 µM unless noted
SK-MEL-5 melanoma = settings: 10 µM unless noted
LOX IMVI melanoma = settings: 10 µM
SK-MEL-28 melanoma = settings: 10 µM unless noted
RXF 393 renal = settings: 10 µM unless noted
UACC-62 melanoma = settings: 10 µM unless noted

SMILES | growth (DU-145 prostate) | growth (K-562 leukemia) | growth (MALME-3M melanoma) | growth (MDA-MB-231 breast) | growth (SF-268 CNS) | growth (SF-295 CNS) | growth (SF-539 CNS) | growth (UACC-257 melanoma) | growth (M14 melanoma) | growth (HCT-15 colon) | growth (HT29 colon) | growth (SNB-75 CNS) | growth (SNB-19 CNS) | growth (U251 CNS) | growth (PC-3 prostate) | growth (SK-MEL-5 melanoma) | growth (LOX IMVI melanoma) | growth (SK-MEL-28 melanoma) | growth (RXF 393 renal) | growth (UACC-62 melanoma)
Nc1ccc(-c2ccc(N)c(S(=O)(=O)O)c2)cc1S(=O)(=O)O | 109% | 118% | 107% | 110% | 103% | 115% | 106% | 134% | 104% | 118% | 109% | 83.1% | 101% | 115% | 101% | 111% | 94.4% | 119% |  | 
Oc1c(Cl)cc(Cl)cc1C=NCC1CCC(CN=Cc2cc(Cl)cc(Cl)c2O)CC1 (centres undefined) | 104% | 66.8% | 89.6% |  | 70.9% | 98% | 89.3% | 111% | 90.4% | 84.9% | 103% | 66.9% | 79.8% | 83% | 77.6% | 94.4% | 69.6% | 89.2% | 90.9% | 97.7%
CCc1cccc(CC)c1N1C(=O)C=CC1=O | 112% | 23.8% | 121% | 132% | 97.6% | 106% | 107% | 81.6% |  | 104% | 113% | 93.8% | 105% | 100% | 110% | 98.1% | 106% | 119% |  | 112%
Oc1c(C(Nc2ccccc2)c2ccccc2)ccc2cccnc12 (centres undefined) | 57.8% | 32.1% | 87.6% |  | 33.4% | 6.25% (active) | 27.2% | 64.3% | 45.8% | 29.4% | 44.5% | 70.8% | 46.8% | 25.7% | 28.9% | 19.7% | 31.6% | 53.3% | 74.9% | 31.4%
Cc1nn(CCO)c(C)c1N=[N+]([O-])c1c(C)nn(CCO)c1C | -9.05% (active) | -31.8% (active) | -59.9% (active) | 98.6% | 81.3% | 100% | 89.1% | -56.2% (active) | -61.6% (active) | -4.21% (active) | -14% (active) | 52.4% | 98.2% | 69.6% | 76.6% | 71.5% | 16% | 83.2% |  | 61%
Cc1ccc(Nc2ccc(O)c3c2C(=O)c2c(O)ccc(Nc4ccc(C)cc4)c2C3=O)cc1 | 124% | 115% | 102% | 110% | 114% | 104% | 96.3% | 95% | 102% | 94.8% | 106% | 99.4% | 91.6% | 99.8% | 90.7% | 91.7% | 96.9% | 112% |  | 105%
O=C/C=C/c1ccc([N+](=O)[O-])cc1 | 102% | 95.8% | 99.6% |  | 98.2% | 105% | 99.3% | 97.7% | 93.3% | 105% | 97.6% | 98.9% | 95.3% | 95.5% | 98.7% | 102% | 83.8% | 113% | 116% | 98.2%
O=C1C=CC(O)=CC1=P(c1ccccc1)(c1ccccc1)c1ccccc1 | 114% | 88.8% | 59.5% | 81.3% | 100% | 107% | 86.9% |  | 100% | 96.2% | 103% | 84.2% | 94.9% | 92.3% | 91.6% | 95.7% | 94.7% | 102% |  | 83.7%
COC(=O)c1ccc(=O)c2nc3/c(=C/O)c(O)cc(=O)c3[nH]c12 | 29.5% | 7.14% (active) | 1.52% (active) | 45.3% | 14.5% | 6.32% (active) | 12.6% | 5.98% (active) |  | 10.1% | 29.4% | 12.6% | 11.6% | 7.56% (active) | 30.5% | 22% | 19% | 34.2% |  | -3.09% (active)
O=C1CSC(=S)N1Cc1cccnc1 | 25% | 7.08% (active) | 102% | 106% | 107% | 120% | 93.6% | 59.5% |  | 58.3% |  | 83.3% | 110% |  | 85.1% | 99.8% | 17.5% | 92.1% |  | 87.6%
CCOc1ccc2c(c1)/C(=C\C=C\C1CC(C)C3CC(OCC)CCC3N1CC)CC(C)N2CC (centres undefined) | 14.8% | 4.61% (active) | -30.1% (active) | 13.6% | 21.7% |  | 19.5% | -25.2% (active) | 14.9% | 17.8% | -33.4% (active) | -0.249% (active) | 22.2% | 6.59% (active) | 3.32% (active) | -86.3% (active) | 16.3% | 22.8% |  | 32.5%
COc1ccc2nc3cc(Cl)ccc3c(NCCCCCN3CCCCC3)c2c1 | -3.46% (active) | -13.9% (active) | -84.7% (active) |  | -36.4% (active) | 43.2% | -89.7% (active) | -74.8% (active) | -81.9% (active) | -32.2% (active) | -41.3% (active) | -98.1% (active) | 2.99% (active) | -74.5% (active) | -45.3% (active) | -96.9% (active) | -80.4% (active) | -79.9% (active) | -72.1% (active) | -67.9% (active)
O=C1C(=O)c2cccnc2-c2ncccc21 | -74% (active) | -23.4% (active) | -12.6% (active) | -39.3% (active) | -94.5% (active) | 2.62% (active) | -97% (active) | 0.671% (active) | -92.6% (active) | -20.5% (active) | -62.9% (active) | -13.3% (active) | 0.441% (active) | -91.5% (active) | -24.5% (active) | -100% (active) | -83.8% (active) | -9.12% (active) |  | 
CCCC[n+]1c(/C=C\c2c(OC)cc(OC)cc2OC)ccc2ccccc21 | 23% | 0.911% (active) | 13% | -15.1% (active) | 22% | -74.7% (active) | 10.3% | -41.5% (active) |  | 35.1% | -33.5% (active) | -13.2% (active) | 19% |  | 2.91% (active) | -97.2% (active) | -75.5% (active) | -10.8% (active) |  | -37.2% (active)
CN(Cc1ccccc1)c1ccc(SC#N)cc1 | 103% | 31.8% | 82.4% |  | 85% | 95.4% | 87.7% | 102% | 84% | 71.8% | 52.3% | 81.3% | 93.3% | 73.4% | 27.4% | 98.2% | 45% | 101% | 68.3% | 97%
CCCCCCCCCCCCNCCCc1ccccc1 | 84% | 2.28% (active) | 82.5% | 61.3% | 80.6% | 102% | 69.6% | 82% | 52% | 23.9% | 7.89% (active) | 64.7% | 92.2% |  | 78.9% |  |  | 73.4% |  | 57.2%
CN(C)c1ccc(/C=C/c2ccnc3ccccc23)cc1 | 78.1% | 25.1% | 60.2% | 57.4% | 70% | 31.7% | 47.2% | 41.9% | 44.3% | 26.8% | 4.25% (active) | 22.4% | 51.7% | 38.3% | 53% | 33% | 38.3% | 71.8% |  | 34.4%

— PubChem BioAssay (NCI)
